Source: PubChem (several laboratories)
Rows were chosen to be rich in hits. Some 6.6% of all compounds tested hit in one or more screens of this group.
CSC inhib = cancer stem cell inhibition | cancer stem cell-like cells viability, luminescence | inhibition, % at 7.5 µM | hit rate 1.1% among 300,000 | AID 2717; in the data active = inhibition above about 75%; tested in HMLE shEcad cells
NR3A LBD binder = modulators (binders) of human NR3A ligand-binding domain | Tm shift relative to glycine control, % at 25 µM | NR3A LBD differential scanning fluorimetry, Tm shift; 0% = protein alone, 100% = glycine-bound protein | AID 1259313 | hit rate 2.5% among 340,000;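 active = melting temperature shift of at least 10% of the positive control shift, at one fixed dose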
MPTP inh = blocks calcium-induced mitochondrial swelling; isolated mouse mitochondria, Ca2+ swelling absorbance, 30 min; inhibition, % at 10 µM; hit rate 1.4% among 360,000; AID 602449;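 active = inhibition of 50% or more, scaled per plate between neutral and stimulator controls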;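 also: 0% = DMSO wells given calcium and 100% = 1 mM EGTA wells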
Beta apoptosis = beta cell apoptosis inhibition; INS-1E cytokine-induced death, ATP luminescence, 48 h; percent of positive-control rescue, neutral wells zero; protection from apoptosis, % (concentration not given with the values); hit rate 0.8% among 300,000; AID 435005;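 active = Every replicate reaches about 75%, or at least half do and their mean reaches it too, limit read from the data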;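 also: 0% = cytokine-treated negative control wells and 100% = positive control rescue; higher means more ATP so stronger rescue from cytokine killing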
Mdm2 MdmX PPI = human Mdm2/MdmX binding inhibition; O15151+Q00987; SaOS-2 split-luciferase Mdm2/MdmX complementation, luminescence; inhibition, % at 8 µM; hit rate 3% among 330,000;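 active = inhibition of at least 50% at 8 µM in the primary screen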
Gli-Sufu antag = blocks Gli-Sufu signaling in a luciferase reporter; hit rate 0.74% among 340,000; Sufu-KO-LIGHT fibroblasts, Gli luciferase reporter luminescence; inhibition, % at 5 µM;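 active = inhibition above about 55%, limit read from the data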;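 also: 0% = DMSO-treated cells and 100% = wells with medium but no cells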
* hit, by the source's call; . = no result given; ! = not confirmed by another sample.

SMILES	CSC inhib	NR3A LBD binder	MPTP inh	Beta apoptosis	Mdm2 MdmX PPI	Gli-Sufu antag
CCN(CC)C(=O)C1c2ccccc2Oc2ccccc21	17	-2	1	1	1	-10
CCCCc1c(-c2ccc(OC)cc2)ncn1CCc1ccccc1OC	.	.	44	.	.	.
CC(=O)Nc1ccc(-c2nc3ccc(NC(C)=O)cc3o2)cc1	-3	11*	0	-2	-23	-61
COc1ccc2c(c1)c(CC(=O)Nc1ccc(C(C)=O)cc1)c(C)n2C(=O)c1ccc(Cl)cc1	-16	10	38	1	-2	0
O=C(O)c1cc(-c2ccc3c(c2)OCCO3)n[nH]1	2	-1	-1	-1	-11	-7
CC(=N\Nc1ccc(Cl)cc1)/C(=N/O)C(=O)Nc1ccccc1	6	23*	2	-4	3	12
CC(C)NC(=S)NC(c1ccccc1)(c1ccccc1)c1ccccc1	25	-3	-1	112*	50	29
COc1ccc(/C=N/NC(=O)CSCC(=O)Nc2ccccc2)cc1OC	-10	0	-1	-4	12	3
COCCCN1C(=O)C(CC(=O)NCCCCc2ccccc2)CC(C(=O)N2CCOCC2)=C1C (stereo unspecified)	.	.	2	.	.	.
CCCCC(=O)Nc1ccc(C(=O)Nc2ccc(S(=O)(=O)N3CCCC3)cc2)cc1	7	31*	0	1	17	1
O=C(CN1C(=O)c2ccccc2S1(=O)=O)N1CCN(c2ccccc2F)CC1	12	2	-3	1	36	0
Cc1nc(SCC(=O)NCC2CCCO2)c2c3c(sc2n1)CCC3 (stereo unspecified)	-12	20*	1	5	24	6
C/C(=N\Nc1nc(C)cc(-c2ccccc2)n1)c1ccc(F)cc1	17	0	2	78*	-11	4
COc1cccc(-c2cc(C(=O)Nc3c(C)nn(Cc4ccccc4C)c3C)no2)c1	-3	11*	0	18	20	3
COC(=O)c1c(NC(=O)c2ccc(C)c(S(=O)(=O)Nc3ccccc3C)c2)sc2c1CCCC2	75*	-2	2	-4	23	14
CCCNC(=O)CN(CCc1ccccc1)S(C)(=O)=O	-16	13*	1	-5	1	2
Cc1ccc(S(=O)(=O)c2nc(Nc3nccs3)sc2Cl)cc1	28	12*	42	.	29	-1
O=C1Nc2ccccc2N=C(c2ccccc2)c2ccccc21	-7	-2	3	-2	-3	-10
C/C(=N\NC(=O)c1ccc(C)cc1)c1c(C)[nH]n(-c2ccccc2)c1=O	36	-9	2	91*	21	6
O=S(=O)(c1ccccc1)c1cnn2c(C(F)(F)F)cc(-c3ccc(F)cc3)nc12	8	14*	4	-3	-1	7
CSc1ccccc1C(=O)N1CCc2ccc(NC(=O)c3ccccn3)cc2C1	.	.	-2	.	.	.
Cc1ccc(C(=O)COC(=O)CNS(=O)(=O)c2ccccc2)cc1[N+](=O)[O-]	-8	18*	0	.	18	10
COc1cc(/C=N/NC(=O)c2cccc(C)c2)ccc1OCC(=O)Nc1ccccc1	-4	19*	-5	-3	7	-9
CCCc1cc(=O)[nH]c(SCc2cc(C(=O)OC)c(C)o2)n1	-12	2	3	-11	16	9
CCCCNS(=O)(=O)c1ccc2nc(SCC(=O)Nc3cccc(F)c3)[nH]c2c1	.	17*	41	.	25	-3
SMILES	CSC inhib	NR3A LBD binder	MPTP inh	Beta apoptosis	Mdm2 MdmX PPI	Gli-Sufu antag
CCOC(=O)c1c(-c2ccc(C)cc2)csc1NC(=O)C1CCCO1 (stereo unspecified)	3	10*	4	6	19	6
CC12CCC(C)(O1)C1C(=O)N(c3nccs3)C(=O)C12 (stereo unspecified)	.	1	0	.	.	5
CCOCCCn1c(=NC(=O)c2cccnc2)c(C(=O)OCC)cc2c(=O)n3ccccc3nc21	15	14*!	0	-1	-20	-9
O=C(N/N=C/c1ccncc1)c1cc(-c2ccc(Br)s2)[nH]n1	.	17*	-1	6	-3	-9
C=CCn1c(SCC(=O)Nc2ccc(OC)cc2)nc2c([nH]c3ccccc32)c1=O	-2	4	4	-11	10	-12
COc1ccc(NC(=O)Nc2ccc(F)cc2)cn1	3	9	0	2	0	-16
O=C(CN1CC[n+]2c(-c3cccs3)csc21)c1ccc(-c2ccccc2)cc1	2	-3	46	111*	4	0
CCN(c1ccccc1)S(=O)(=O)c1c[nH]c2ccc([N+](=O)[O-])cc12	13	3	29	-4	15	7
C/C(=N\Nc1ccc([N+](=O)[O-])cc1)c1ccc2c(c1)OCO2	3	23*	33	3	-19	-43
COc1ccc(NC(=S)NCc2cccnc2)cc1	-8	0	0	.	8	-2
Cc1c(Cl)cccc1N(Cc1ccc(C(=O)O)cc1)S(=O)(=O)c1ccccc1	-15	13*	-1	7	-7	-2
COc1cc2ccccc2cc1C(=O)Nc1ccc(Cl)cn1	-9	0	2	.	-17	-75
CCOC(=O)C1CN(S(C)(=O)=O)c2cc(CC(=O)OC)ccc2O1 (stereo unspecified)	-3	-1	0	3	11	1
CCOc1ccc(NC(=O)COc2ccc(C(=O)NC(C)c3ccc(S(N)(=O)=O)cc3)cc2OC)cc1 (stereo unspecified)	-4	0	-2	.	25	2
O=C(NCc1cccnc1)C(=O)Nc1nc(C23CC4CC(CC(C4)C2)C3)cs1	13	-10	3	161*	40	-5
CC1=Nc2ccccc2/C1=C/c1sc(=O)n(CC(=O)N2CCCC2)c1O	-3	-1	1	2	4	10
O=C(CC(=O)c1ccccc1O)c1cccc(F)c1	0	23*	7	4	19	-8
COC(=O)c1cccc(NC(=O)/C=C/c2ccc3c(c2)OCO3)c1	-21	16*	0	-6	-4	-52
O=C(Nc1nc(-c2ccc(Cl)s2)cs1)c1ccccc1	39	15*	3	0	-19	27
Cc1cc([N+](=O)[O-])ccc1-c1ccc(C2Nc3ccccc3C(=O)N2O)o1 (stereo unspecified)	131*	30*	4	70	41	-1
COc1ccccc1N1CCN(C(=O)CSc2nnc(C)n2C2CC2)CC1	-15	-2	1	-1	-3	-6
CN1c2ccccc2N(C)C1(C)c1ccccc1	38	-2	0	131*	.	61*
